Among the data in PubChem BioAssay (EPA / NIEHS) are outcome and AC50 values, retold here.

Active and inactive are the calls of the source. Rule for the calls: active = hit-call score of the fitted dose curve at least 0.9, where 1 is the maximum; inactive = score below 0.9.

The assay is described as follows: ATG_DR4_LXR_CIS: Attagene CIS-FACTORIAL HepG2 Assay for human Liver X Receptor (LXR), DR4 submotif (AID 2282929). The following applies: HepG2 Attagene DR4 cis-reporter, mRNA transcription; actives raise or lower the signal. The method in brief: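 The endpoint is DR4-element-driven reporter transcripts after 24 h chemical exposure of transfected HepG2 cells. These were measured via RT-PCR and capillary electrophoresis, and gain or loss of signal was fitted relative to DMSO controls.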
Take `Nc1c(Oc2ccccc2)cc(O)c2c1C(=O)c1ccccc1C2=O`: the result was inactive.

`C=CCN=C=S`: the compound was called inactive.

Consider `C[C@]12CC[C@@H](O)C[C@@H]1CC[C@@H]1[C@@H]2CC[C@]2(C)C(=O)CC[C@@H]12`, for which the result was inactive. As for `C#CCOC(=O)/C=C(C)/C=C/CC(C)CCCC(C)C` (stereo not given), the AC50 – broadly, the concentration at which the activity in the assay is half-maximal – was 96.1 µM (active). For the compound `C=C(C)[C@@H]1CC=C(C=O)CC1`, the result was inactive.

As to `CN(C)[C@@H]1C(=O)C(C(N)=O)=C(O)[C@@]2(O)C(=O)C3=C(O)c4c(O)ccc(Cl)c4[C@@](C)(O)[C@H]3C[C@@H]12`, the outcome was inactive. The same measure, in the same setting: the result for `Cc1cc(C)cc(C)c1` reads “inactive”. For the compound `O=c1[nH]c2ccccc2n1C1CCN(CCCC(c2ccc(F)cc2)c2ccc(F)cc2)CC1`, the half-maximal activity concentration (AC50) was 5.83 µM (active). On to `C=CCCl`, for which the outcome was inactive. Take `C1CN2CCN1CC2`: the outcome was inactive. Take `COCC(=O)N(c1c(C)cccc1C)[C@H](C)C(=O)OC`: the call was inactive. On the same count and under the same terms, for `CCCSP(=S)(OCC)Oc1ccc(SC)cc1` (stereo not given) the value was “inactive”; for `CCOc1ccc(N)cc1`, “inactive”. Still for that read-out and setting: the result for `COc1ccc([N+](=O)[O-])cc1O` reads “inactive”; that for `OC(Cc1ccccc1Cl)(Cn1[nH]cnc1=S)C1(Cl)CC1` (stereo not given), “inactive”. Regarding `CC(C)(C)c1ccccc1O`, the AC50 is 100 µM (active). For the compound `CC(C)[N+](=O)[O-]`, the outcome was inactive. For the compound `CCCCCCCCCCCCc1cccc(S(=O)(=O)O)c1`, the AC50 was 30 µM (active). As to `O=C(CCl)Nc1ccccc1`, the AC50 is 76 µM (active). On to `CC(C=O)Cc1ccc2c(c1)OCO2` (stereo not given), for which the call was inactive.

Take `BrCCCCBr`: the call was inactive.

On to `CC(C)O.CC(C)O.OCCN(CCO)CCO.OCCN(CCO)CCO.[Ti]`, for which the outcome was inactive.

For `CCCCOC(C)=O`, the outcome was inactive. Consider `Cc1ccc(OP(=O)(Oc2ccc(C)cc2C)Oc2ccc(C)cc2C)c(C)c1`, for which the AC50 was 11.3 µM (active). As to `CC(C)(C)c1ccc(CCOc2ncnc3ccccc23)cc1`, the outcome was inactive. With `CCOc1cc(C=O)ccc1O`, the compound was classed as inactive. With `Clc1cc(C(Cl)(Cl)Cl)cnc1Cl`, the concentration at half-maximal activity (AC50) is 8.81 µM (active). As to `CCCCS(=O)(=O)Cl`, the compound was called inactive. Still for that read-out and setting: for `N#Cc1ccccc1N` the value was “inactive”. On the same count and under the same terms, the result for `OCCN(CCO)CCO` reads “inactive”; that for `BrCC(Br)c1ccccc1` (stereo not given), “inactive”. The same measure, in the same setting: for `C=CC(Cl)CCl` (stereo not given) the value was “inactive”. For `O=[N+]([O-])c1ccc(Cl)c([N+](=O)[O-])c1`, the AC50 is 5.36 µM (active).

Regarding `CCC(C)(C#N)N=NC(C)(C#N)CC` (stereo not given), the outcome was inactive. `CC(C)(C1CCC(O)CC1)C1CCC(O)CC1` (stereo not given): the outcome was inactive.

With `C=CC(=O)NC(C)(C)CC(C)=O`, the call was inactive. As to `Cc1cc(SCc2sc(-c3ccc(C(F)(F)F)c(F)c3)nc2C)ccc1OCC(=O)O`, the AC50 was 23.8 µM (active).

Regarding `c1ccc2sc(SNC3CCCCC3)nc2c1`, the result was inactive.

`CCOC(=O)C(SP(=S)(OC)OC)c1ccccc1` (stereo not given): the outcome was inactive. As to `c1csc(-c2ccc(-c3cccs3)s2)c1`, the AC50 was 2.08 µM (active).
